What was measured:
Experiment in all cases: log2 ratio of Biotin-Ahx-Ub-VS probe labelling (fragment/DMSO); higher = less target engagement (more negative = stronger competition), active = hit call of the paper (q ≤ 0.05, log2 ratio ≤ -1)
Conditions in all cases: compound concentration: 200 uM; treatment time: 3 h
[1] = molecular target: T1, ALG13 (UniProt Q9NP73)
T1 sequence (whole entry): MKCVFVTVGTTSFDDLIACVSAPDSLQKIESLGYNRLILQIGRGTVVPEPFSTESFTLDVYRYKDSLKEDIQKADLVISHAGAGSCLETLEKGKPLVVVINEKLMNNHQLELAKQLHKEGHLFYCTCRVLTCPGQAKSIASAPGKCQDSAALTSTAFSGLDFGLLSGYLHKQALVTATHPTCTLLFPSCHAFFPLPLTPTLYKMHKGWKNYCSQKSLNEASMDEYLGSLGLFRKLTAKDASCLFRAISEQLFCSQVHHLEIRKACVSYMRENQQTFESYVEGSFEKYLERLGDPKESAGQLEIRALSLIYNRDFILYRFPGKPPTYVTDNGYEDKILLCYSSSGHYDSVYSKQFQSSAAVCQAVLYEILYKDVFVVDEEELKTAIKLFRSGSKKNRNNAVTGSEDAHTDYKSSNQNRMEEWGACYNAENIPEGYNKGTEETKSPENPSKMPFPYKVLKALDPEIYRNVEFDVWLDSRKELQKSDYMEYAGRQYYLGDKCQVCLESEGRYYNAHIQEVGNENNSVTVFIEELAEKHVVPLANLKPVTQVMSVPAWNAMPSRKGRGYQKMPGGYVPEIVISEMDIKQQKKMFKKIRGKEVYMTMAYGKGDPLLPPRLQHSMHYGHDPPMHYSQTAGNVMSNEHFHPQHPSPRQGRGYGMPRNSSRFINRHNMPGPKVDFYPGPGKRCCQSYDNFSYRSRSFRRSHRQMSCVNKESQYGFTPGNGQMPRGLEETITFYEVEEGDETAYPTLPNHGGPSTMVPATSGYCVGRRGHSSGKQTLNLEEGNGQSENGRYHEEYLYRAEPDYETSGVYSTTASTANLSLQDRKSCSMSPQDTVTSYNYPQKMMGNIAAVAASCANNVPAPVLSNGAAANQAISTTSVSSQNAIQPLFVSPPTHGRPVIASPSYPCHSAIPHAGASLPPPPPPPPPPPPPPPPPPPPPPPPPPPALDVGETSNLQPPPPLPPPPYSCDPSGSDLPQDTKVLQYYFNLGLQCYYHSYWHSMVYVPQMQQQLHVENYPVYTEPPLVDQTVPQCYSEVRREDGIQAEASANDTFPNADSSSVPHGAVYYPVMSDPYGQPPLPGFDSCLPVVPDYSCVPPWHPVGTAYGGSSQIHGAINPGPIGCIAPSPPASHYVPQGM
Summary of the method: (§1)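 Values give the average log2 ratio of fragment to vehicle, assessed by unpaired t-test on global-median-normalised Spectronaut label-free quantities. Proteins needed ≥2 unique peptides. HEK293T lysate (495 µg per sample) was treated in triplicate with fragment at 200 µM or vehicle for 3 h and then with Biotin-Ahx-Ub-VS at 0.5 µM final for 1 h. Labelled DUBs were NeutrAvidin-enriched, digested and run by diaPASEF LC-MS/MS.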

[2] = molecular target: ATXN3 (UniProt P54252)
Sequence of ATXN3 (P54252 whole entry): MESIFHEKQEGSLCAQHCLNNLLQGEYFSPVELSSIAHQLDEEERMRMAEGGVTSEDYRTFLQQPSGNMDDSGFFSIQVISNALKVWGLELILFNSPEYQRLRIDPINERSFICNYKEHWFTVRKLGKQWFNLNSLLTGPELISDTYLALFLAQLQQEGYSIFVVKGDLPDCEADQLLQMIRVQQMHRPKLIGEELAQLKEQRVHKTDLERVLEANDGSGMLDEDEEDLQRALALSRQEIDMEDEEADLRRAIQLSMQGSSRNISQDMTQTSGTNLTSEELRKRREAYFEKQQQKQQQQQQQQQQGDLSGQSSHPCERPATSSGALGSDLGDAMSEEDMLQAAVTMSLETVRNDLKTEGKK
Summary of the method: as §1

[3] = molecular target: T2, BAP1 (UniProt Q92560)
T2 sequence (whole entry): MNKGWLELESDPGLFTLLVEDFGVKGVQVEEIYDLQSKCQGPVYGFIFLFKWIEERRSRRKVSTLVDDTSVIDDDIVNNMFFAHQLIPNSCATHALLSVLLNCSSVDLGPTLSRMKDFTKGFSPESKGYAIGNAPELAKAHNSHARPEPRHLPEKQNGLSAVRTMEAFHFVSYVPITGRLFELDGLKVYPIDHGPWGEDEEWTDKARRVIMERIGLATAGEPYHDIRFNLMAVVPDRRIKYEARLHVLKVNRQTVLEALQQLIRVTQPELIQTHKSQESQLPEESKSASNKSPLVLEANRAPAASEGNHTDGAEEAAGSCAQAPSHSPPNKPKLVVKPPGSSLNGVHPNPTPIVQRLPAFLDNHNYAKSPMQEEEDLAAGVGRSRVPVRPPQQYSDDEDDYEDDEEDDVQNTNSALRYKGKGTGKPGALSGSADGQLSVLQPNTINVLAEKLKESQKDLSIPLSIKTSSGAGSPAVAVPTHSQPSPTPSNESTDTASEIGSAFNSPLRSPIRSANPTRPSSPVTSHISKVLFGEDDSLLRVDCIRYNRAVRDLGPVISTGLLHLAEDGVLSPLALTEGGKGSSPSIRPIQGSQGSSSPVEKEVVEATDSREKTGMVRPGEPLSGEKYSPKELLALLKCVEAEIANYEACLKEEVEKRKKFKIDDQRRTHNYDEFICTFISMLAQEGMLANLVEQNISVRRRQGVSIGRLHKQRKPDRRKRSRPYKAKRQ
Summary of the method: as §1

[4] = molecular target: EIF3F (UniProt O00303)
Sequence of EIF3F (O00303 whole entry): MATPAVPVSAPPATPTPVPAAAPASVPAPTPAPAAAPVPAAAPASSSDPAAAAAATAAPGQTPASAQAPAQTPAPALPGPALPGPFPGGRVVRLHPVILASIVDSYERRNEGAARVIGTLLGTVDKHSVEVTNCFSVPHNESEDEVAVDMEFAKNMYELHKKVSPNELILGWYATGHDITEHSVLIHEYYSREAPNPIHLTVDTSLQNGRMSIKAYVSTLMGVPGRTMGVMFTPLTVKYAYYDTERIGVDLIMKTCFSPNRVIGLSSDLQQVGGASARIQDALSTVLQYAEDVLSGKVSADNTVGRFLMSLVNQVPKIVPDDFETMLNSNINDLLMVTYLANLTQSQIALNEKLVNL
Summary of the method: as §1

[5] = molecular target: EIF3H (UniProt O15372)
Sequence of EIF3H (O15372 whole entry): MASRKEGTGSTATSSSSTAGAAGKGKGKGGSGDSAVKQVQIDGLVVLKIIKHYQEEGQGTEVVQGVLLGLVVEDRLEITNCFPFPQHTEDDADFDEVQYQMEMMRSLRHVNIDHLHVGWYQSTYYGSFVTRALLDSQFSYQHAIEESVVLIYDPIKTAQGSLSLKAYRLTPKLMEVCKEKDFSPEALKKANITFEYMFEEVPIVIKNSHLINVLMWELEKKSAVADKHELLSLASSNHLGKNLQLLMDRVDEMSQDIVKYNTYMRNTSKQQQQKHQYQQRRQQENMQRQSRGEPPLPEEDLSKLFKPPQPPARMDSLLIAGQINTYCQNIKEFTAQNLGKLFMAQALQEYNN
Summary of the method: as §1

[6] = molecular target: T3, FAM105A (UniProt Q9NUU6)
T3 sequence (whole entry): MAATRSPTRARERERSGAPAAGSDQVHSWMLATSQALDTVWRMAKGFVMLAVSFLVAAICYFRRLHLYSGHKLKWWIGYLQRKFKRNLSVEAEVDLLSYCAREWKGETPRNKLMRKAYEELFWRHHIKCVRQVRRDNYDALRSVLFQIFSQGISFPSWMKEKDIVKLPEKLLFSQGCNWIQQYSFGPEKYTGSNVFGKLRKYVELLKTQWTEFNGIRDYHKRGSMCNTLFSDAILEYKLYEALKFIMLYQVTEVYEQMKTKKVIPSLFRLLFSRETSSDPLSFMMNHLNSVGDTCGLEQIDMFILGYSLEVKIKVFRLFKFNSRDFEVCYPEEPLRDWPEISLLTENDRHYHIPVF
Summary of the method: as §1

[7] = molecular target: OTUB1 (UniProt Q96FW1)
Sequence of OTUB1 (Q96FW1 whole entry): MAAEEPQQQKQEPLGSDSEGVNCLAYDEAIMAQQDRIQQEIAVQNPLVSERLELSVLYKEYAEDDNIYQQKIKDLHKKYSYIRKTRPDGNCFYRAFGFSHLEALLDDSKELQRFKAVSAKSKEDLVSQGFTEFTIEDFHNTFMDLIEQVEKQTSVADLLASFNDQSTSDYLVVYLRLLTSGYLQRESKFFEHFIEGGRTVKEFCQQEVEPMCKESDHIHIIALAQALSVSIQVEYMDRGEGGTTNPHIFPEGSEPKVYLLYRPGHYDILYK
Summary of the method: as §1

[8] = molecular target: T4, OTUD4 (UniProt Q01804)
T4 sequence (whole entry): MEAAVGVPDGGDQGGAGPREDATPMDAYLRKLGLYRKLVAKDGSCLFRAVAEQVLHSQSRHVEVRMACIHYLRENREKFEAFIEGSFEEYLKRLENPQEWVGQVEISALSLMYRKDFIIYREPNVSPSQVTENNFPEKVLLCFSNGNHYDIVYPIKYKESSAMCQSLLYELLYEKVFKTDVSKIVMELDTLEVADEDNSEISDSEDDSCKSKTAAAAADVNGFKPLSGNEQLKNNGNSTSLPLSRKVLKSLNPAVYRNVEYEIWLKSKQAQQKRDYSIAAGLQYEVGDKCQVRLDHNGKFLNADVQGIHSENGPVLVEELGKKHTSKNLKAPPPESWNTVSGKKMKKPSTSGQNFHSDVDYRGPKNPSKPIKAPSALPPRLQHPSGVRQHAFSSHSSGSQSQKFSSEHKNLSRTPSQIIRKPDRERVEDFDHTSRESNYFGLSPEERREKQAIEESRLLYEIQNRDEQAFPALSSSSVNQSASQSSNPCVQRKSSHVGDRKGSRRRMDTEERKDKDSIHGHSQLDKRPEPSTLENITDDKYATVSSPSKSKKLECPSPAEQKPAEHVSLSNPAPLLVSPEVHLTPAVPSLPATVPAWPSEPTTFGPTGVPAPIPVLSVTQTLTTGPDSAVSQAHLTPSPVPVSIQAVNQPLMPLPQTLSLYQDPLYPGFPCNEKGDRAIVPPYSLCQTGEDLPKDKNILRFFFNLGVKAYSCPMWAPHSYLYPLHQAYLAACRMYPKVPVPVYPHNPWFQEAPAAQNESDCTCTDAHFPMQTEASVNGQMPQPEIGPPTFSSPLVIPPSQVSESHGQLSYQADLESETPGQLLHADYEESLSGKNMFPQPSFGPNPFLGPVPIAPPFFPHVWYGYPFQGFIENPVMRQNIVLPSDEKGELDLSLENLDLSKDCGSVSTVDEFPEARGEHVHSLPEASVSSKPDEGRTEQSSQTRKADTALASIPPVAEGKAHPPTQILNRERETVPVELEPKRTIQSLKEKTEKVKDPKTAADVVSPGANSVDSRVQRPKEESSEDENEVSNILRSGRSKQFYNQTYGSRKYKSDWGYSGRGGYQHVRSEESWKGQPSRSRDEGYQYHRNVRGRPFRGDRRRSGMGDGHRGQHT
Summary of the method: as §1

[9] = molecular target: T5, OTUD5 (UniProt Q96G74)
T5 sequence (whole entry): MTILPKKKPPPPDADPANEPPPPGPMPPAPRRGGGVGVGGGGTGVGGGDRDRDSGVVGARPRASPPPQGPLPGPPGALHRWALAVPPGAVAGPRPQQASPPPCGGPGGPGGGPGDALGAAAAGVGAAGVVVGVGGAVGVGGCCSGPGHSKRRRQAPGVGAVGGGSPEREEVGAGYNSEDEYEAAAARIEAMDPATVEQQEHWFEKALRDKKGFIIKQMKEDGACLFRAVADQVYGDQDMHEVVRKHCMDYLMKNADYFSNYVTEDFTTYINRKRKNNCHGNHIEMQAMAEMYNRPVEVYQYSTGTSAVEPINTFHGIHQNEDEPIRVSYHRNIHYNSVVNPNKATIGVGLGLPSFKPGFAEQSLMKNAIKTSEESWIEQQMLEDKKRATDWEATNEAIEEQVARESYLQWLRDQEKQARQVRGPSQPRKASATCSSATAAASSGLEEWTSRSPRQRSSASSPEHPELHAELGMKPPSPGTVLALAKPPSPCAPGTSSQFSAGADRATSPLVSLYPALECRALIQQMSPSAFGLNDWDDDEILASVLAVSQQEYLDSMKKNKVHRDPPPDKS
Summary of the method: as §1

Measured: log2 ratio of Biotin-Ahx-Ub-VS probe labelling

Cl.Cn1nc2c(c1CNC(=O)CCl)CCCC2
inactive: [1] -0.455 | [2] -0.903 | [4] -0.323 | [5] -0.0155 | [6] -0.099 | [7] -0.175 | [8] -0.319 | [9] -0.329
active: [3] -2.53

— the supplement of paper PMC11732987, “Enantioselective OTUD7B fragment discovery through chemoproteomics screening and high-throughput optimisation” (Communications Chemistry, 2025)
